Abeta yeast res: A-beta toxicity reversal in yeast | yeast expressing A-beta42, growth rescue, OD600, 48 h; response scale: 0% DMSO, 100% iron-clioquinol control | Potency, µM (doses to about 46.1 µM), most hits filed as activators | hit rate 0.063% among 410,000; note: nearly all actives have a fitted effect of over 55% in size
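Yeast growth medium received pinned compounds, then yeast cells expressing toxic A-beta were added; plates incubated at 30 C for 48 hr. Growth read as absorbance at 600 nm, normalized to DMSO and equimolar FeCl3 plus clioquinol controls.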
TDP43 rescue: TDP-43 toxicity inhibition in yeast; TDP-43 expressing yeast growth rescue, BacTiter-Glo, 24 h; Potency, µM (series often up to 46.1 µM), usual class: activators; hit rate 1.8% among 410,000; AID 652104; note: nearly all actives have a fitted effect of over 50% in size
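Yeast cells expressing TDP-43 under galactose induction are exposed to compounds for 24 hr at 30 deg C. BacTiter-Glo luminescence measures growth, so protective compounds score as activators.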
aSyn yeast inh: inhibitors of alpha-synuclein toxicity in yeast. Yeast expressing alpha-synuclein, growth rescue, BacTiter-Glo, 24 h. Potency, µM (top dose mostly 46.1 µM), actives largely listed as activators. hit rate 0.14% among 370,000; note: nearly all actives have a fitted effect of over 65% in size
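Readout is rescue of growth in alpha-synuclein-expressing yeast, so inhibitors of toxicity appear as activators. Growth after 24 hr at 30 deg C in galactose medium is quantified by luminescence.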
FUS yeast rescue: rescues growth of FUS-expressing yeast; S. cerevisiae FUS-expressing, growth rescue, OD600, 24 h; Potency, µM (titrated, usually from 76.6 µM), hits mostly activators; hit rate 0.24% among 390,000; AID 1347120; note: nearly all actives have a fitted effect of over 55% in size
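FUS-expressing yeast, raffinose-pregrown, induced in 2% galactose minimal medium at OD 0.005; compounds in a dilution series, 24hr at 30C. Growth restoration read as absorbance at 600 nm. CP55940 positive control, DMSO negative.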
Numbers stand for hits; i = inactive; ? = inconclusive; nt = not tested or not shown; ! = not confirmed by another sample; [ ] = another dose, or the depositor's remark. A selection: hits, their analogues and other compounds. The true share with any hit is near 2.1%. Calls come from the whole dose curve; as a rule, active = well fitted curve in the direction sought with a large enough effect; inconclusive = small, poorly fitted or top-dose-only effect, or another doubt; inactive = no such curve, though single readings can be large; an effect the other way counts as inactive or inconclusive.

SMILES	Abeta yeast res	TDP43 rescue	aSyn yeast inh	FUS yeast rescue
COc1ccccc1C#CC1=CC(=O)C[C@H](c2ccc(F)cc2)C1	i	i	i	i
Cc1nc2c(OCc3cc(Cl)cc(Cl)c3)cccn2c1N(C)C(=O)CCC1CCCC1	i	35µM	i	?
COc1ccc(/C=N/NC(=O)c2cccnc2)cc1CSc1nc2ccccc2s1	i	12.6µM	i	nt
Cn1c2ccccc2c2c(C(=O)N3CCN(c4cccc(C(F)(F)F)c4)CC3)cn(C3CCCCC3)c(=O)c21	i	i	nt	i
CCCCCCSc1cc(C)nc2ncnn12	i	25µM	i	i
CC(CCC(C)[n+]1cccc(Br)c1)[n+]1cccc(Br)c1 (stereo not given)	nt	nt	i	nt
Cc1cc(Sc2nc(N)ncc2[N+](=O)[O-])ncn1	i	?	i	i
CCCN1C(=O)/C(=C\c2ccncc2)SC1=Nc1ccccc1	i	?	i	nt
COc1ccccc1N1CCN(C(=O)c2cc3c(s2)-c2ccccc2OC3)CC1	i	11µM!	i	?
COc1cc2c(cc1OC)C(COc1ccccc1OC)N(C(=O)COc1ccc(Cl)cc1)CC2 (stereo not given)	i	nt	nt	?
O=C(COC(=O)c1nc(Cl)ccc1Cl)NCc1ccc(Cl)cc1	i	18µM	i	i
COc1ccc2nc(C)cc(Sc3nc4ccccc4s3)c2c1	i	25.1µM	i	i
COC1CCN(C(=O)c2cc(COc3cc(C)ccc3C)on2)CC1	i	i	i	i
CCC(C)[C@@H](C(=O)OC)N(Cc1cn(Cc2ccccc2)nn1)S(=O)(=O)c1ccccc1Br (stereo not given in full)	nt	nt	nt	i
CC(C)(C)C(=O)NC(=S)NNC(=O)C(c1ccccc1)c1ccccc1	?	?	17.8µM	i
COCc1ccc(C(=O)N2CCCC(C(=O)c3cc(F)ccc3F)C2)s1 (stereo not given)	i	11µM	i	i
COc1ccc(C/C(N)=N/OC(=O)c2cccs2)cc1	i	15.8µM	i	i
O=C(Nc1ccc(-n2cnnn2)cc1)C1CCCCC1	i	i	i	i
COc1ccc(N(CC(=O)Nc2cc(C)on2)S(=O)(=O)c2cc(C)ccc2C)cc1	i	?	i	32µM
Cc1cc(C)nc(Nc2cccc(Cl)c2)n1	i	8.9µM	i	i
O=C(Cn1c(=O)oc2ccccc21)NCc1ccccc1Cl	i	i	nt	i
COc1ccc(C(=O)OCc2cc(=O)n3c(C)csc3n2)cc1F	i	i	i	nt
Nc1nnc(-c2ccc(Cl)cc2Cl)s1	i	11µM	i	i
Cc1cc(C)cc(Cn2c(C)c(C(=O)N(C)Cc3ccc(F)cc3)sc2=O)c1	i	32µM	i	i
Cc1nn(Cc2ccc(F)cc2)c2sc(C(=O)Nc3ccc(N4CCOCC4)cc3N3CCOCC3)cc12	i	14µM	i	nt
SMILES	Abeta yeast res	TDP43 rescue	aSyn yeast inh	FUS yeast rescue
COc1ccc(C2=CC(=O)C[C@H](c3ccc(Cl)cc3)C2)cc1	i	?	i	i
COC/C=C/C1=CC(=O)C[C@H](c2ccc3c(c2)OCO3)C1	i	14µM	i	i
Cc1ccc2cc3cc(C(=O)N4CCN(C(=O)c5ccco5)CC4)sc3nc2c1	i	13µM	i	i
O=C(OCc1cn(Cc2ccc(F)cc2)nn1)N1CCOCC1	nt	nt	nt	i
Cc1ccccc1Nc1nc(N)nc(CSc2nnc(C)n2C)n1	i	i	i	i
CSCCCNC(=O)CN1C(=O)C2CCCCN2C(=O)c2ccccc21 (stereo not given)	nt	nt	nt	i
COc1ccccc1N1CCN(C(=O)c2cccs2)CC1	i	i	i	i
CC(=O)N1CCN(C(=O)CCn2nnc3ccccc32)CC1	nt	nt	nt	i
CN1/C(=C\C(=O)COC(=O)c2ccccc2O)C(C)(C)c2ccccc21	i	i	i	i
Clc1ccc(OCCn2cnc(Cl)c2Cl)cc1	?	11µM	i	i
N#Cc1ccc(C(C(=O)NCc2ccccc2)n2c(=O)c(-c3cc4ccccc4[nH]3)nc3ccccc32)cc1 (stereo not given)	i	?	i	?
Cc1nn(Cc2ccc(F)cc2)c(C)c1NC(=O)c1cnn2c1NC(c1ccccc1)CC2C(F)(F)F (stereo not given)	i	i	i	?
O/N=C/c1cc(Br)cc(Br)c1OCc1ccccc1	i	i	i	i
O=C(Oc1ccc2ccc(O)cc2c1)c1ccccc1Cl	i	14µM	i	i
O=C(NC(=S)Nc1cccc(C(F)(F)F)c1)c1ccc2nonc2c1	i	11.2µM	i	i
Cc1cccc(NCN2C(=O)C3C4C=CC(C4)C3C2=O)c1 (stereo not given)	i	11µM	i	i
COc1ccc(Cc2nc3c4cnn(-c5ccccc5F)c4ncn3n2)cc1	i	?	nt	i
CCCCN(C)C(=O)CSc1c2c(nc3ccc(Cl)cc13)CCCC2	i	i	nt	i
COP(=O)(OC)C(NC(=O)OCc1ccccc1)C(C)C (stereo not given)	nt	nt	nt	i
Cc1nc2ccc(NC(=S)NCc3ccccc3)cc2nc1C	i	i[0.397 µM]	i	i
O=C1CN(c2nc(-c3cccs3)nc3sc4c(c23)CCCC4)CCN1	i	i	i	35µM
O=C1C=C(c2cccc(Br)c2)C[C@@H](c2ccc3c(c2)OCO3)C1	i	11µM	i	i
O=C(Nc1nc(-c2cccs2)c(C(=O)C(F)(F)F)s1)c1ccccc1	i	i	i	i
Cc1cc(-c2ccc(C)c(S(=O)(=O)NCc3ccc(Br)cc3)c2)on1	i	18µM	i	i
CC1(C)CC(=O)C=C(Nc2ccccc2NC(=O)c2cccc(F)c2F)C1	nt	nt	nt	i
CCCCc1ccc(NC(=O)C(C)CC)cc1 (stereo not given)	i	11µM	i	i

Bioassay records as filed in PubChem BioAssay.
